# Screening data as filed in PubChem.
# The list is not random: actives were taken first. Their share in the collection is about 1.3%.
# OPRM1-OPRD1 inv: inverse agonists of human mu-delta opioid receptor heterodimerization; P35372+P41143; AID 504357; inhibition, % at 9.3 µM; cell-based MOR-DOR heterodimer luminescence, inverse agonism; actives 0.21% (n = 340,000); in the data active means inhibition above about 22%, passing the limit was not always enough;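 further: 0% = cells with DMSO and 100% = wells without cells with DMSO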
# Target sequence (P35372 whole entry, looked up): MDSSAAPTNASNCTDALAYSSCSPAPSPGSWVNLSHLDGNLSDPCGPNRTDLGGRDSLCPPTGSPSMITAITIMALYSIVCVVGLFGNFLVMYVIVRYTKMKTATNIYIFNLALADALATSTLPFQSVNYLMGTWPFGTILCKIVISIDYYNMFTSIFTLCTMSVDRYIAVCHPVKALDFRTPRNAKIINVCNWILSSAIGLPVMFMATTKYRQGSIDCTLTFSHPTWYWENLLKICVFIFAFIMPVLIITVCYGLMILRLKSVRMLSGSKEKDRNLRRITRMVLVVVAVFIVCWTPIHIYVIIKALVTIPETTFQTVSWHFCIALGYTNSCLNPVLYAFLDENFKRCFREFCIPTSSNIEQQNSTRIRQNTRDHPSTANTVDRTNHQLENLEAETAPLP
# Target sequence (P41143 whole entry, looked up): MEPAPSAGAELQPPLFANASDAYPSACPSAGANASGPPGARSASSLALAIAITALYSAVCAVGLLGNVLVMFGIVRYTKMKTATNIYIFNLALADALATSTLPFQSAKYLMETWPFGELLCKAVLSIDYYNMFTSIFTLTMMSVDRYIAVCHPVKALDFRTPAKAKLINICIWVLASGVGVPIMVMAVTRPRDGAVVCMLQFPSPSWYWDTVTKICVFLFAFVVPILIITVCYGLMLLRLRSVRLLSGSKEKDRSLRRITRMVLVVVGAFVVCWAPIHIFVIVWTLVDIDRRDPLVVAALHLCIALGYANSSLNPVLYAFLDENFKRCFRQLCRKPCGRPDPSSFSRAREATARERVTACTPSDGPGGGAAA
# HTR5A inv ag: HTR5A inverse agonism, opioid heterodimer counter-screen | AID 504634 | HTR5A cell line, luminescence | actives 0.083% (n = 340,000) | P47898 | inhibition, % at 9.3 µM; in the data active means inhibition mostly above about 23%, no sharp cut-off; inactive means mostly below about 18%;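 further: 0% = cells with DMSO and 100% = no-cell wells with DMSO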
# CR mimetic SO: yeast age-related superoxide inhibition as caloric restriction mimetic. S. cerevisiae aged cells, superoxide DHE fluorescence; hits give low values. superoxide response (% of plate mean), % at 10 µM. actives 0.18% (n = 330,000). AID 2690;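 active means superoxide response under a set limit, about three screen SD below normal, cut at about 65% in these data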;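 further: yeast aged for seven days with compound at 30 °C before DHE staining; 100% = average MFI of all compound-treated wells on the plate with controls excluded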
# HTR5A ag ctr: HTR5A agonism, opioid heterodimer counter-screen. activation, % at 9.3 µM. P47898. HTR5A agonist assay, luminescence, cell-based. actives 0.61% (n = 340,000); in the data active means activation mostly above about 9.5%, no sharp cut-off; inactive means mostly below about 7.6%;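 further: 0% = cells with vehicle only and 100% = reference agonist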
# MOR-DOR ag: OPRM1-OPRD1 heterodimerization agonism. P35372+P41143. cells, luminescence. activation, % at 9.3 µM. actives 0.3% (n = 340,000);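 further: 0% = vehicle-treated cells and 100% = reference agonist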
# PvdQ inh: P. aeruginosa PvdQ acylase inhibition | AID 488965 | purified PvdQ acylase, fluorescence plate reader | actives 0.063% (n = 340,000) | inhibition, % at 10 µM; in the data active means inhibition above about 30%, passing the limit was not always enough;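 further: 0% = vehicle neutral wells and 100% = reference inhibitor wells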
# OPRM1-D1 ag cf: confirmation of human OPRM1-OPRD1 heterodimerization agonists; shares compounds with MOR-DOR ag; cells, MOR-DOR heterodimerization, luminescence complementation; activation, % at 9.3 µM; actives 45% (n = 830);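 further: 0% = vehicle-treated cells and 100% = reference agonist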
# HTR5A ag counter: activates human HTR5A in OPRM1-OPRD1 agonist counter-screen; shares compounds with MOR-DOR ag; HTR5A agonist counterscreen, cell luminescence; activation, % at 9.3 µM; actives 8% (n = 830); AID 504905; in the data active means activation above about 17%;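 further: 0% = vehicle-treated cells and 100% = reference agonist response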
# The depositor's hits bear a star; i = inactive; . = not tested or not shown. Unless noted, no stated cut-off is given here; in the data, active means activation above about 18%; inactive means the rest.
SMILES,OPRM1-OPRD1 inv,HTR5A inv ag,CR mimetic SO,HTR5A ag ctr,MOR-DOR ag,PvdQ inh,OPRM1-D1 ag cf,HTR5A ag counter
COc1ccc(C(CNC(=O)Cc2ccc3ccccc3c2)N(C)C)cc1 (stereo unspecified),-296.2,-20.4,97.6,6.9,36.7*,-3.1,0.4,-1.2
O=C(CCC(=O)OCC(=O)c1ccc(Br)cc1)NC1CCCCC1,16.6,-10.9,99.8,2.1,-3.1,-11.9,.,.
Cc1nn(C)cc1S(=O)(=O)NCc1ccc2c(c1)OCO2,12.3,6.0,115.0,0.2,-2.4,-8.4,.,.
COc1ccc([C@H]2CC(=O)C=C(c3c(C)cc(C)cc3C)C2)cc1,-153.6,-25.2,89.5,-0.8,26.6*,-7.3,-0.1,3.5
COc1ccc(Cl)cc1NS(=O)(=O)c1cccc(C(=O)NC2CCN(Cc3ccccc3)CC2)c1,-76.1,0.5,.,-0.2,18.4*,1.8,25.8*,1.2
Cc1ccc(N(C(=O)C(F)(F)F)C(C(=O)NC2CCCCC2)c2cccs2)cc1 (stereo unspecified),-104.7,-10.2,95.4,11.7,18.3*,-8.0,-1.3,-1.5
COc1ccc(C2Nc3ccccc3C(=O)N2c2ccccc2)cc1CSc1ccccn1 (stereo unspecified),-139.1,-3.2,108.7,-0.2,27.5*,6.7,27.5*,-1.8
O=C(Nc1ccc(Cl)c(Cl)c1)N(CCCN1CCOCC1)Cc1cccs1,-140.8,5.2,98.8,-1.9,27.3*,-8.0,-5.0,-2.2
N#C/C(=C(/O)COC(=O)COc1cccc(Br)c1)c1nc2ccccc2[nH]1,-142.7,-19.1,97.9,6.7,26.1*,0.7,14.0,0.4
O=Cc1cn(-c2ccccc2)nc1-c1cc2cc(O)ccc2oc1=O,-51.9,18.5,102.5,1.2,9.5,-10.7,.,.
O=C(N[C@H]1C/C=C\C[C@H](CC(=O)N(CCO)Cc2ccccc2)C(=O)N[C@H](Cc2c[nH]c3ccccc23)COC1=O)OCC1c2ccccc2-c2ccccc21,-154.0,-6.7,85.3,-1.1,28.6*,-10.7,35.2*,4.3
COc1ccc2[nH]c3c(N4CCc5ccccc5C4)ncnc3c2c1,-99.3,-21.5,112.8,10.3,19.6*,-21.5,2.0,6.2
O=C(CCl)N(Cc1ccccc1)c1ccccc1,3.3,-39.0,134.7,6.7,-0.5,-8.2,.,.
COc1ccccc1CNC(=O)CN(C)Cc1ccc(SC)cc1,-5.6,7.1,108.7,1.6,0.7,-3.4,.,.
Cc1cccc(CN2CCC(CNC(=O)CSc3cc(=O)n(C)c4cc(Cl)ccc34)CC2)c1,6.7,-11.6,105.0,3.7,-1.3,-16.3,.,.
CC1=Nc2cc(C(=O)NCCN3CCOCC3)ccc2Sc2c(C)ccc(C)c21,12.2,-0.1,97.6,1.0,-2.3,-14.0,.,.
COc1ccc(NS(=O)(=O)c2ccc(O)c(NC(=O)c3cc4c(C)nn(-c5ccc(F)cc5)c4s3)c2)cc1,-122.7,1.1,114.1,-0.4,20.4*,-4.7,51.0*,1.3
Cc1ccc(-c2nnc(-c3ccccc3Br)o2)cc1,-19.3,1.8,91.8,-0.5,4.0,-14.1,.,.
CCN(C(=O)CSc1nc2cc(C(=O)O)ccc2c(=O)n1-c1ccccc1F)C1CCS(=O)(=O)C1 (stereo unspecified),12.3,2.4,.,-0.3,-3.2,-17.5,.,.
COc1ccc(C2Nc3ccccc3C(=O)N2c2ccc(F)cc2)cc1CSc1ccccn1 (stereo unspecified),-225.9,10.3,92.9,-3.9,37.6*,14.3,46.5*,2.9
C#CCn1cc(/C=N/Nc2nc3ccccc3[nH]2)c2ccccc21,-226.2,7.8,93.5,-2.6,33.4*,8.7,0.7,3.7
CCCc1cc(=O)n2[nH]c(NC(=O)c3ccco3)nc2n1,-11.1,-7.9,88.3,-4.1,1.8,-12.6,.,.
COc1cc(CNc2ccc3[nH]c(=O)[nH]c3c2)cc(Br)c1OCc1ccccc1F,-23.5,-2.6,97.1,0.7,5.3,-10.5,.,.
COc1ccc(C2Nc3ccccc3C(=O)N2Cc2ccccc2)cc1CSc1ccccn1 (stereo unspecified),-188.4,-1.6,94.0,0.3,35.3*,-9.4,1.2,3.8
COc1ccc(C2Nc3ccccc3C(=O)N2Cc2ccco2)cc1COc1ccc(NC(C)=O)cc1 (stereo unspecified),i,-9.7,98.5,7.3,117.5*,-4.2,68.5*,-2.8
SMILES,OPRM1-OPRD1 inv,HTR5A inv ag,CR mimetic SO,HTR5A ag ctr,MOR-DOR ag,PvdQ inh,OPRM1-D1 ag cf,HTR5A ag counter
O=C(CNC(c1ccccc1)c1ccccc1)NCc1ccccc1Cl,-7.0,-3.9,100.5,1.0,1.5,-5.8,.,.
CNC[C@H](Cc1ccccc1)NC[C@@H](Cc1cccc2ccccc12)NCCc1ccc(C)cc1,-167.2,-10.9,95.9,1.0,29.7*,4.9,3.6,-1.4
O=C1Nc2ccccc2C1=Nc1ccc(S(=O)(=O)Nc2nccs2)cc1,-2.6,-12.9,100.2,3.7,0.6,22.4,.,.
CC1(NC(=O)CC(c2ccccc2)(c2ccccc2)c2ccccc2)CCN(CCCc2ccccc2)C1=O (stereo unspecified),i,17.6,90.6,2.6,237.0*,-15.3,193.2*,-2.0
CNC(=O)c1cc(C(=O)c2ccccc2Br)c[nH]1,16.2,10.4,112.2,-2.9,-3.5,0.9,.,.
N#CCCCc1cc2cc(F)ccc2cn1,13.6,-7.4,88.7,-1.8,-2.4,-6.1,.,.
O=C1C(=O)N(CCS(=O)(=O)c2ccccc2)c2ccc(Cl)cc21,3.5,-1.9,123.7,0.5,-0.7,-14.4,.,.
O=C(CSc1nnc(-c2ccccc2O)o1)N1CCOCC1,2.7,7.8,.,-2.7,-0.4,-6.6,.,.
CC1N(C(=O)N(C)C)CCN1S(=O)(=O)c1ccccc1 (stereo unspecified),2.9,8.1,94.2,-3.0,-0.4,-4.9,.,.
CCOC(=O)c1c(C)[nH]c(C(=O)OCC(O)=C(C#N)c2nc3ccccc3[nH]2)c1C,-192.9,-50.0,.,12.8*,37.5*,-6.5,31.2*,7.3
CCSc1nnc(NC(=O)c2cc(-c3ccccc3O)n[nH]2)s1,-171.2,-15.0,98.1,0.8,32.1*,2.9,10.0,0.8
O=C(Nc1sc2c(c1C(=O)NCCO)CCCC2)c1ccco1,6.1,-16.7,100.2,6.2,-1.1,-7.0,.,.
